Results from PubChem BioAssay AID1159577 (Broad Institute, 2015).
The campaign covered roughly 1,300 compounds. About 240 (18%) were called active. About 8% were inconclusive and are not listed. No rule for the calls is given here. These entries were drawn from the full list. Measured potencies and affinities stand elsewhere.

Assay: toxicity to human hepatoma HepG2 cells – cell-based, cherry-picked samples, cytotoxicity control, dose response (AID 1159577)
Conditions: HepG2 cytotoxicity counterscreen, plate reader; series mostly up to 19.5 µM

Row | SMILES | outcome
1 | COc1ccc2c3c([nH]c2c1)[C@H](CO)N(Cc1ccccc1Cl)CC31CN(C(=O)C2CC2)C1 | inactive
2 | C[C@@H]1CN([C@@H](C)CO)C(=O)c2cccc(NC(=O)c3ccc(-c4nccs4)cc3)c2O[C@H]1CN(C)Cc1ccc(Cl)c(Cl)c1 | inactive
3 | C[C@H](O)C#Cc1cnc2c(c1)C(=O)N([C@@H](C)CO)C[C@@H](C)[C@@H](CN(C)C(=O)Cc1ccncc1)O2 | inactive
4 | CO[C@H]1CN(C)C(=O)c2ccc(NC(=O)c3nc4ccccc4s3)cc2OC[C@H](C)N(Cc2ccncc2)C[C@@H]1C | inactive
5 | C[C@@H]1CN([C@@H](C)CO)S(=O)(=O)c2ccc(C#CC3CCCC3)cc2O[C@H]1CN(C)C(=O)Cc1ccncc1 | inactive
6 | CC(C)C#Cc1ccc([C@@H]2[C@H](CO)N3CCCCN(C(=O)c4ccc5c(c4)OCO5)C[C@@H]23)cc1 | inactive
7 | C[C@@H](O)C#Cc1ccc([C@H]2[C@H]3CN(S(=O)(=O)c4ccccc4)CCCCN3[C@H]2CO)cc1 | inactive
8 | COc1ccc2c3c(n(C)c2c1)[C@H](CO)N(C(=O)Nc1ccc(F)cc1)CC31CCN(C(=O)c2ccc3c(c2)OCO3)CC1 | inactive
9 | CC(C)(C)S(=O)N1Cc2cc(C(=O)NCc3ccc4c(c3)OCO4)nc(-c3cccc(-c4cc5ccccc5o4)c3)c2[C@H]1CCO (stereo not given in full) | inactive
10 | COc1ccc2c3c(n(C)c2c1)[C@@H](CO)N(C(=O)C1CCCC1)CC31CCN(C(=O)Nc2cccc(F)c2)CC1 | inactive
11 | O=C(Nc1ccccc1F)N1CCCCN2[C@@H](CO)[C@@H](c3ccc(C#Cc4cccnc4)cc3)[C@@H]2C1 | inactive
12 | C[C@H]1CN([C@@H](C)CO)S(=O)(=O)c2ccc(-c3ccc(C#N)cc3)cc2O[C@H]1CN(C)CC1CC1 | inactive
13 | CCS(=O)(=O)N1CCC2(CC1)CN(S(=O)(=O)c1ccc(C)cc1)[C@@H](CO)c1[nH]c3cc(OC)ccc3c12 | inactive
14 | c1cncc(-c2ccc(C3[C@@H]4CN(Cc5nccs5)C[C@H]3N4)cc2)c1 (stereo not given in full) | inactive
15 | Cc1cccc(S(=O)(=O)N2C[C@@H]3N[C@H](C2)C3c2ccc(-c3cccnc3)cc2)c1 (stereo not given in full) | inactive
16 | FC(F)(F)c1cccc(CN2[C@@H]3CNC[C@H]2[C@@H]3c2ccc(-c3cccnc3)cc2)c1 | inactive
17 | Fc1cccc(-c2ccc(C3[C@@H]4CN(Cc5cncnc5)C[C@H]3N4)cc2)c1 (stereo not given in full) | inactive
18 | O=C(C1CCCC1)N1CC(=O)N2[C@H](CO)[C@H](c3ccc(-c4cccnc4)cc3)[C@H]2C1 | inactive
19 | C[C@@H]1CN([C@H](C)CO)S(=O)(=O)c2ccc(C#Cc3ccccc3)cc2O[C@H]1CN(C)S(=O)(=O)c1cn(C)cn1 | inactive
20 | CC(C)C#Cc1ccc([C@@H]2[C@@H](CO)N3C(=O)CN(C(=O)C4CCCCC4)C[C@@H]23)cc1 | inactive
21 | CO[C@@H]1CN(C)C(=O)c2ccc(NC(=O)C3CC3)cc2OC[C@@H](C)N(Cc2ccccc2)C[C@H]1C | inactive
22 | CC(=O)N1CC2(C1)[C@@H](c1ccc(-c3cccc(F)c3)cc1)[C@@H](CO)N2CC1CCCC1 | inactive
23 | O=C(c1ccccc1F)N1C[C@H]2[C@@H](c3ccccc31)[C@@H](CO)N2C(=O)c1ccc(F)cc1 | inactive
24 | CCS(=O)(=O)N1CC2(CN(Cc3ccccc3F)[C@@H](CO)c3[nH]c4cc(OC)ccc4c32)C1 | inactive

Row | SMILES | outcome
25 | CCCC(=O)Nc1ccc2c(c1)OC[C@@H](C)N(Cc1ccccc1F)C[C@@H](C)[C@H](OC)CN(C)C2=O | inactive
26 | O=C(c1ccncc1)N1CC(=O)N2[C@H](C1)[C@@H](c1ccc(-c3cccnc3)cc1)[C@@H]2CO | inactive
27 | O=C(C1CCC1)N1CC(=O)N2[C@H](CO)[C@@H](c3ccc(C#CCc4ccccc4)cc3)[C@@H]2C1 | inactive
28 | O=C(C1CCCC1)N1CC(=O)N2[C@H](CO)[C@@H](c3ccc(C#CCc4ccccc4)cc3)[C@@H]2C1 | inactive
29 | O=C(Cc1ccccc1)N1CC(=O)N2[C@H](CO)[C@H](c3ccc(C#CCc4ccccc4)cc3)[C@H]2C1 | inactive
30 | O=C(C1CC1)N1CC(=O)N2[C@H](CO)[C@@H](c3ccc(C#CCc4ccccc4)cc3)[C@@H]2C1 | inactive
31 | O=C(C1CCCCC1)N1CC(=O)N2[C@H](CO)[C@@H](c3ccc(C#CCc4ccccc4)cc3)[C@@H]2C1 | inactive
32 | COc1ccc(C#Cc2ccc([C@H]3[C@H]4CN(C(=O)c5ccccc5)CC(=O)N4[C@H]3CO)cc2)cc1 | inactive
33 | O=C(C1CCC1)N1CC(=O)N2[C@H](CO)[C@@H](c3ccc(C#CCc4ccccc4)cc3)[C@H]2C1 | inactive
34 | COc1cccc(C#Cc2ccc([C@H]3[C@@H](CO)N4C(=O)CN(C(=O)c5ccccc5)C[C@H]34)cc2)c1 | inactive
35 | C[C@H]1CN([C@@H](C)CO)C(=O)c2c(c3ccccc3n2C)-c2ccccc2CO[C@@H]1CN(C)S(=O)(=O)c1ccc(F)cc1 | inactive
36 | N#C[C@H]1[C@@H](c2ccc(C#Cc3ccccc3F)cc2)[C@@H](CO)N1C(=O)C1CCC1 | inactive
37 | C[C@H]1CN([C@@H](C)CO)S(=O)(=O)c2ccc(C#Cc3ccccc3)cc2O[C@H]1CN(C)C(=O)C1CC1 | inactive
38 | CCCC(=O)Nc1ccc2c(c1)OC[C@@H](C)N(Cc1cc(F)ccc1F)C[C@@H](C)[C@H](OC)CN(C)C2=O | inactive
39 | COc1ccccc1-c1ccccc1[C@H]1[C@H](C#N)N(C(=O)C2CCC2)[C@H]1CO | inactive
40 | COc1ccccc1S(=O)(=O)N(C)C[C@H]1Oc2cc(/C=C/c3ccccc3)ccc2S(=O)(=O)N([C@H](C)CO)C[C@@H]1C | inactive
41 | COc1ccc(NC(=O)Nc2ccc3c(c2)[C@@H]2C[C@H](CC(=O)N[C@@H](C)c4ccccc4)O[C@H](CO)[C@@H]2O3)cc1 | inactive
42 | CN(C)C(=O)c1ccc(-c2ccc([C@H]3[C@H](CO)N4CCCCN(C(=O)C5CC5)C[C@@H]34)cc2)cc1 | inactive
43 | CN(C)CC(=O)N1C[C@@H]2N[C@H](C1)C2c1ccc(/C=C/c2ccccc2)cc1 (stereo not given in full) | inactive
44 | N#Cc1ccc(-c2ccc(C3[C@@H]4CN(C(=O)C5CCCCC5)C[C@H]3N4)cc2)cc1 (stereo not given in full) | inactive
45 | O=C(C1CC1)N1C[C@@H]2N[C@H](C1)C2c1ccc(-c2ccccc2F)cc1 (stereo not given in full) | inactive
46 | N#Cc1ccc(-c2ccc(C3[C@@H]4CN(C(=O)C5CCCC5)C[C@H]3N4)cc2)cc1 (stereo not given in full) | inactive
47 | CN(C)CC#Cc1ccc([C@H]2[C@H](CO)N3CCCCN(C(=O)CN(C)C)C[C@@H]23)cc1 | inactive
48 | COc1ccc(CNC(=O)C[C@H]2C=C[C@@H](NS(=O)(=O)c3cccc(OC)c3)[C@@H](CO)O2)cc1 | inactive

Row | SMILES | outcome
49 | Cc1noc(C)c1NC(=O)Nc1ccc2c(c1)C(=O)N([C@H](C)CO)C[C@@H](C)[C@@H](CN(C)S(C)(=O)=O)O2 | inactive
50 | N#Cc1cccc(-c2ccc(C3[C@@H]4CN(C(=O)C5CCC5)C[C@H]3N4)cc2)c1 (stereo not given in full) | inactive
51 | O=C(C1CC1)N1C[C@@H]2N[C@H](C1)C2c1ccc(-c2cccc(F)c2)cc1 (stereo not given in full) | inactive
52 | C[C@@H]1CN([C@@H](C)CO)C(=O)c2c(c3ccccc3n2C)-c2ccccc2CO[C@@H]1CN(C)C(=O)Nc1cccc(Cl)c1Cl | inactive
53 | C[C@H]1CN([C@@H](C)CO)C(=O)CCCn2nncc2CO[C@@H]1CN(C)C(=O)Nc1ccc(N2CCCCC2)cc1 | inactive
54 | OC[C@H]1CC[C@@H]2O[C@H](CCc3ccc(-c4ccc(F)cc4)cc3)[C@H](n3cc(C4CC4)nn3)C[C@@H]2O1 | inactive
55 | OC[C@@H]1CC[C@@H]2O[C@H](CCc3ccc(-c4ccccc4)cc3)[C@H](n3cc(-c4ccccc4)nn3)C[C@@H]2O1 | inactive
56 | O=C(C[C@@H]1CC[C@@H]2[C@H](COC[C@@H](O)CN2S(=O)(=O)c2ccccc2)O1)NCc1ccc(-c2ccccc2)cc1 | inactive
57 | COc1cccc(CN2C[C@@H]3N[C@H](C2)C3c2ccc(-c3ccncc3)cc2)c1 (stereo not given in full) | inactive
58 | N#Cc1cccc(-c2ccc(C3[C@@H]4CN(C(=O)C5CC5)C[C@H]3N4)cc2)c1 (stereo not given in full) | inactive
59 | COc1ccc(NC(=O)Nc2cccc3c2O[C@H](CN(C)C(=O)Nc2cccc4ccccc24)[C@H](C)CN([C@@H](C)CO)C3=O)cc1 | inactive
60 | CC(C)NC(=O)N1[C@@H](CO)[C@@H](c2ccccc2)C12CN(Cc1ccc(F)cc1)C2 | inactive
61 | CO[C@@H]1CN(C)C(=O)c2cc(NC(=O)Cc3ccccc3)ccc2OC[C@H](C)N(C(=O)c2ccccc2F)C[C@@H]1C | inactive
62 | CCCC(=O)N1CC2(C1)CN(Cc1ccc(Cl)cc1)[C@H](CO)c1[nH]c3cc(OC)ccc3c12 | inactive
63 | COc1ccc(C#Cc2cccc(-c3nc(C(=O)N[C@@H]4CCN(Cc5ccccc5)C4)cc4c3[C@@H](CCO)N(S(=O)C(C)(C)C)C4)c2)cc1OC (stereo not given in full) | inactive
64 | C[C@H](CO)N1C[C@H](C)[C@H](CN(C)S(=O)(=O)c2ccccc2F)OCc2ccccc2-c2c(n(C)c3ccccc23)C1=O | inactive
65 | COc1cccc(-c2ccc([C@@H]3[C@H](CO)N4CCCCN(C(=O)c5ccc(F)cc5)C[C@@H]34)cc2)c1 | inactive
66 | COc1ccc2c3c([nH]c2c1)[C@@H](CO)N(Cc1ccccc1F)CC31CN(C(=O)C2CCCC2)C1 | inactive
67 | COc1ccc(NC(=O)N(C)C[C@H]2OCc3ccccc3-c3c(n(C)c4ccccc34)C(=O)N([C@H](C)CO)C[C@@H]2C)c(OC)c1 | inactive
68 | CC(C)c1cn([C@H]2C[C@@H]3O[C@H](CO)CC[C@@H]3O[C@@H]2CCc2ccc(C#CC3(O)CCCC3)cc2)nn1 | inactive
69 | COCC(=O)Nc1ccc2c(c1)OC[C@@H](C)N(C(=O)NC(C)C)C[C@@H](C)[C@@H](OC)CN(C)C2=O | inactive
70 | N#C[C@@H]1[C@@H](c2ccccc2-c2ccccc2F)[C@@H](CO)N1C(=O)C1CCOCC1 | inactive
